According to PubChem BioAssay AID504617 (Sanford-Burnham Center for Chemical Genomics, 2011):
The other results are listed elsewhere or left out. A number with no mark means an inactive call. Activity calls are given as the source filed them.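 The calls were made as follows: active = mean activity change at or below -40%, meaning activation of 40% or more, at 20 µM; inactive = the rest.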

biological target: Apoptotic protease-activating factor 1 (Homo sapiens) (UniProt O14727); assay: enhancers of apoptosome-driven caspase-3 activity – biochemical, fluorescence, DEVD-Rh110, 20 µM, confirmation (AID 504617); settings: reconstituted apoptosome caspase-3 activity, at 20 µM, hits give low values
Sequence (O14727 whole entry, looked up): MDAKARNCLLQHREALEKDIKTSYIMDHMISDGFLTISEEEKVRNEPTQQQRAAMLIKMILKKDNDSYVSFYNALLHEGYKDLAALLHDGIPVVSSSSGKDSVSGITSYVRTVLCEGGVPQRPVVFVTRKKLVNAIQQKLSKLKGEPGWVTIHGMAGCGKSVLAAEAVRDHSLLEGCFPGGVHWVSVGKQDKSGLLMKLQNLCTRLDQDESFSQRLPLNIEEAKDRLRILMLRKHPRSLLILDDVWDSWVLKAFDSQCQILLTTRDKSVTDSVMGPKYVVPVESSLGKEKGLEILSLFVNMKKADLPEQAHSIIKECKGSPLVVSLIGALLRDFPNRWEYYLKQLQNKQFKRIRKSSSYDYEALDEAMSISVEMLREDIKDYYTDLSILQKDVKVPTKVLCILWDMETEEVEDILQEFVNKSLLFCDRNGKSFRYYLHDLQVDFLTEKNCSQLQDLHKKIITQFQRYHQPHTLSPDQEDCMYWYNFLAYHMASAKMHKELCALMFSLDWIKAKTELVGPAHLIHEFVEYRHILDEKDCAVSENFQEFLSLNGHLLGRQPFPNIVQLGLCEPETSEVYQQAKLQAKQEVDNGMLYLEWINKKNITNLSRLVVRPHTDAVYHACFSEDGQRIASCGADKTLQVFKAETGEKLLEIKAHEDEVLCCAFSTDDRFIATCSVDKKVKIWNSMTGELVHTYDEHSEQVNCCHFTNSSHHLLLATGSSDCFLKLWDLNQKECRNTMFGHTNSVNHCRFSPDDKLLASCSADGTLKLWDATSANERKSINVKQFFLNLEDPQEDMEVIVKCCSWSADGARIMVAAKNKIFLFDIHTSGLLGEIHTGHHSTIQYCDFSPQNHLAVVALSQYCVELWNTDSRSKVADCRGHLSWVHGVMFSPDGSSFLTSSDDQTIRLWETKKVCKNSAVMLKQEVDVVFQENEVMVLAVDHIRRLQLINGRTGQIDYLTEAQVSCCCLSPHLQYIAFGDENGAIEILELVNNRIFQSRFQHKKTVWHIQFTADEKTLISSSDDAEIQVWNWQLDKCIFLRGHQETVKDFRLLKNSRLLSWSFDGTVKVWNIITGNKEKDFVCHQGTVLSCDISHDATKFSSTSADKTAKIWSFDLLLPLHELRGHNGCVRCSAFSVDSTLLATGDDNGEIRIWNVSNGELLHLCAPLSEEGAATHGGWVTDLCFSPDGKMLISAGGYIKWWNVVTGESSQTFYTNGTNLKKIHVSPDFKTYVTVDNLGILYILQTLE

Row | SMILES | activity change, negative = activation
1 | CC1COc2ccccc2N1C(=O)c1cccnc1Cl (configuration not stated) | 6.25%
2 | C=CC1=C(C(=O)O)N2C(=O)[C@@H](NC(=O)/C(=N/OCC(=O)O)c3csc(N)n3)[C@H]2SC1 | -113% (active)
3 | N#CC1(C#N)C(C(=O)C23CC4CC(CC(C4)C2)C3)C12CCOCC2 (configuration not stated) | 6.87%
4 | C=CC1=C(C(=O)O)N2C(=O)[C@@H](NC(=O)/C(=N\OCC(=O)O)c3csc(N)n3)[C@H]2SC1 | -114% (active)
5 | COc1ccccc1OCC(=O)Nc1c2c(nn1-c1ccc(F)cc1)CS(=O)(=O)C2 | 9.31%
6 | CCOc1ccc(N=C2NC(=O)S/C2=C\c2ccc(O)cc2)cc1 | -7.41%
7 | COc1ccc(OCCCC(=O)NCCc2ccccc2)cc1 | 4.66%
8 | COc1cc(C(=O)NCc2nnc(SCC(=O)Nc3nc4ccc(C)cc4s3)o2)cc(OC)c1OC | 8.22%
9 | O=C(Nc1ccccc1F)c1ccccc1-c1ccccc1 | 4.47%
10 | C=C(C)C(=O)Nc1cccc(C2=NOC3(C2)C[C@H](C(N)=O)N(C(=O)C(c2ccccc2)c2ccccc2)C3)c1 (some centres not stated) | -78.6% (active)
11 | CCCC(=O)Nc1nc2ccc(NC(=O)c3c(F)c(F)c(OC)c(F)c3F)cc2s1 | 9.11%
12 | CC(C)N1CCC(NC(=O)Nc2ccccc2)CC1 | 9.51%
13 | O=c1[nH]cnc2c1c(-c1ccccc1)cn2-c1ccc(F)cc1 | 10.9%
14 | O=C(CSc1ccc(-c2ccc(-n3cccn3)cc2)nn1)Nc1ccc([N+](=O)[O-])cc1 | 8.16%
15 | Cc1cc(NC(=O)c2cccc(N3C(=O)CCC3=O)c2)no1 | 4.77%
16 | COc1ccc(C2c3ccc(O)cc3Oc3ncn(CCCO)c(=N)c32)cc1OC (configuration not stated) | 0.56%
17 | Clc1cccc(-c2nc3nc4ccccc4nc3n2Cc2ccco2)c1 | 21.3%
18 | COc1ccc2c(c1)CCNC2Cc1ccc(OC)c(O)c1 (configuration not stated) | 12.2%
19 | CCOCCCNC(=O)c1c[nH]c2cc(C)ccc2c1=O | 13.4%
20 | O=c1[nH]c2c(c(=O)n1Cc1ccccc1)CCC2 | 11%
21 | COc1ccc(C2CC(c3ccccc3)Nc3ncnn32)cc1 (configuration not stated) | 8.21%
22 | CN(C)S(=O)(=O)c1ccc(C(=O)NCCN=C2NS(=O)(=O)c3ccccc32)cc1 | 4.07%
